Test results published in PubChem BioAssay AID1727 (National Center for Advancing Translational Sciences (NCATS), 2009).
Values without a mark were called inactive. Active and inactive are the calls of the source. Calls come from the whole dose curve; as a rule, active = well fitted curve in the direction sought with a large enough effect; inactive = no such curve, though single readings can be large or run the other way.

target: Epidermal growth factor receptor (Homo sapiens) (UniProt P00533); assay: Assay for Inhibitors of the ERK Signaling Pathway using a Homogeneous Screening Assay: EGFR L858R Kinase Inhibition; details: EGFR L858R kinase biochemical inhibition assay; series mostly up to 21.9 µM; activity, negative = inhibition: at the top concentration
From the text: qHTS Assay for Inhibitors of the ERK Signaling Pathway using a Homogeneous Screening Assay
NIH Chemical Genomics Center [NCGC]
NIH Molecular Libraries Screening Centers Network [MLSCN]
Assay Submitter (PI): Dr. Wei Zheng, NCGC/NIH
The Ras/extracellular-signal-regulated kinase (ERK) mitogen activated protein (MAP) kinase signaling pathway (ERK1/2 cascade) plays is a key role in transmitting signals from the cell surface to the nucleus (Nishida and Gotoh 1993; Chang and Karin, 2001). The cascade is initiated by the small G-protein Ras, which recruits Raf […], where activation occurs. Alternatively, this pathway can be activated by elevating intracellular cAMP.
Activation of the ERK pathway is essential in increased cell division and cell survival. Sustained and constitutive activation of the ERK pathway, however, has been linked to uncontrolled cell proliferation, increased cell survival, and tumor progression. Thus, the ERK has been as an attractive target for cancer chemotherapy in the past few years (Sebolt-Leopold and Herrera, 2004). Given its physiological and pathological importance, assessment of ERK phosphorylation has been broadly performed in both basic research and drug discovery. Most assays for the measurement of ERK phosphorylation use the antibody-based detection methods, such as western blot and ELISA. These assays require multiple reagent additions with cell wash steps and are not suitable for high-throughput screening.
The current cell-based ERK phosphorylation assay was performed using AlphaScreen platform. AlphaScreen is a two bead-based proximity-dependent chemical energy transfer luminescent assay platform. The assay reagents (ERK SureFire(TM) kit) were supplied from TGR BioSciences (Australia). In the presence of specific antibodies, phosphorylated ERK will bring "donor" and "acceptor" beads to a proximity range (<200 nm), and subsequently lead a chemical luminescent reaction upon exciting donor beads with 680 nm laser. To validate pathway hits from the cell-based assay, enzyme assays consisting of EGFR tyrosine kinase, Raf and MEK were used as a means of deciphering the enzymes of target for the prioritized group of compounds derived from the HEK-293 cell based assay. The compounds were tested against significant members of the ERK signaling pathway EGFR and EGFR mutants (EGFR L858R, EGFR T790M, and EGFR L858R T790M). In order to establish the specificity of the prioritized compounds for EGFR and EGFR mutants, the compounds were also assayed against other important ERK signaling pathway enzymes, c-RAF and MEK-1.
NCGC Assay Protocol Summary:
The HTRF kinase assay (components supplied as kit by Cisbio) was chosen for the EGFR and EGFR mutant enzyme assays that applied the time resolved fluorescence resonance energy transfer (TR-FRET) principle. A peptide substrate is labeled with a biotin that can bind to XL665 labeled streptavidin and the anti-phosphoresidue antibody is labeled with Eu+. Upon phosphorylation of the substrate, the antibody binds to phosphorylated substrate that enables TR-FRET detection in homogenous assay format.
An HTRF Kinease TK assay kit (Cisbio, Bedford, MA) was used to develop the EGFR and EGFR mutant assays (Harbert et al., 2008. Harbert C, Marshall J, Soh S, Steger K. Development of a HTRF Kinase Assay for Determination of Syk Activity. Current Chemical Genomics. 1: 20-26. 2008). EGFR and EGFR mutants were obtained from Invitrogen. The assay buffer was composed of 50 mM HEPES (pH 7.0), 5 mM MgCl2, 5mM DTT, 0.1 % NaN3, 0.1 % BSA and 0.1 mM orthovanadate.
The HTRF assays were preformed according to the HTRF Kinease TK kit. Optimization for each enzyme was preformed in 384 well format (data not included). All reagents were dispensed into 1536 well plates.
(1) Enzyme, […] EGFR at 3 nM final
(2) Compound, 22 nl, Library Compounds in 0.128 to 10 mM titration series or control
(3) Reagent, 1.5 ul 10 uM ATP and 0.25 uM substrate final
(4) Incubation for 30 min, Ambient conditions
[…]

Chain of Epidermal growth factor receptor (Homo sapiens) (P00533 whole entry L858R, looked up): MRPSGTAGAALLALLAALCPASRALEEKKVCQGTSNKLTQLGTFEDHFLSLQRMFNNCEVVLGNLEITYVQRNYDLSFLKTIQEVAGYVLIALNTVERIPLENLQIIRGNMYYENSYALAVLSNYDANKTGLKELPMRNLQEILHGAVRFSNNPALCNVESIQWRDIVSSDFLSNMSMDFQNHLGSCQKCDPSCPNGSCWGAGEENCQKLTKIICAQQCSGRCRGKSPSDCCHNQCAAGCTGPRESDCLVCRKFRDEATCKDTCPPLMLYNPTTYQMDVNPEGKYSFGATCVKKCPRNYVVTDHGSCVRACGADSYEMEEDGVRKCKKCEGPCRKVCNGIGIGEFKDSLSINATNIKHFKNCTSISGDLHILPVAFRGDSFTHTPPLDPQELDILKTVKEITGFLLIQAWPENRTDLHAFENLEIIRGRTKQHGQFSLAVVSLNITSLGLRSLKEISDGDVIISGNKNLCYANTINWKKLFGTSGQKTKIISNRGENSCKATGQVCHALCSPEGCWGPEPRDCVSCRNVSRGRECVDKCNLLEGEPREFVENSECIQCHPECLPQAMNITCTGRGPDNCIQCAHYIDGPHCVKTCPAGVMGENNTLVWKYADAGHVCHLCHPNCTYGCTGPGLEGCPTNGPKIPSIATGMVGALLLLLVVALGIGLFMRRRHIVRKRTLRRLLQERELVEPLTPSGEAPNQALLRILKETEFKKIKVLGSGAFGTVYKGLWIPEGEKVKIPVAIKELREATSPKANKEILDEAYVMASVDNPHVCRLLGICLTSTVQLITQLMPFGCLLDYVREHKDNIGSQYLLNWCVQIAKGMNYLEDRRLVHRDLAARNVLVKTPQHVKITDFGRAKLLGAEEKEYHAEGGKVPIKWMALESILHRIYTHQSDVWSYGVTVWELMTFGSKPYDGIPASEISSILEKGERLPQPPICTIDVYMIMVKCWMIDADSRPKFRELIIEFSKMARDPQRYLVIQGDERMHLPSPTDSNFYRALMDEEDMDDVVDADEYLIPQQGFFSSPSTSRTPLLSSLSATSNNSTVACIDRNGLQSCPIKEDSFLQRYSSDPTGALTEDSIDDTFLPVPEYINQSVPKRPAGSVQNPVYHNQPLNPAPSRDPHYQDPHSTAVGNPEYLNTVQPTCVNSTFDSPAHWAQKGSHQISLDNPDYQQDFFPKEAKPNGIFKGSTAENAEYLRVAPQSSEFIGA

| Compound | activity, negative = inhibition | Potency |
| --- | --- | --- |
| O=C(Nc1nc(-c2ccccc2)cs1)c1ccc(N2CCOCC2)c([N+](=O)[O-])c1 | -3.33% [at 65.8 µM] | – |
| Cn1nc(-c2ccc(Cl)cc2)nc2c(=O)n(C)c(=O)nc1-2 | -1.74% | – |
| CCN(CC)CCC(=O)Nc1cccc2c1C(=O)c1ccccc1C2=O | -11.8% | – |
| Cc1nc2ccccc2nc(=O)c1NNc1ccccc1 | – | 631 nM (active) |
| CNc1cccc2c1C(=O)c1ccccc1C2=O | -2.12% | – |
| Fc1ccc(Nc2ncnc3sc4c(c23)CCC4)cc1F | – | 44.7 nM (active) |
| COc1ccc(C(=O)c2ccc(Cl)c([N+](=O)[O-])c2)cc1 | -9.07% | – |
| CCn1c(=O)c2[nH]c(-c3ccccc3)nc2n(CC)c1=O | -11.3% | – |
| CS(=O)(=O)CCNCc1nc(-c2ccc3ncnc(Nc4ccc(OCc5cccc(F)c5)c(Cl)c4)c3c2)cs1 | – | 50.1 nM (active) |
| Cc1ccc(NNc2c(C)nc3ccccc3nc2=O)cc1 | – | 3160 nM (active) |
| Cn1c(=O)[nH]c2nnc(-c3ccc(Cl)c(Cl)c3)nc2c1=O | -2.48% [at 65.8 µM] | – |
| Cc1ccc2nc(=O)c(NNc3ccccc3)cnc2c1 | – | 631 nM (active) |
| O=C1c2ccccc2C(=O)c2c1cccc2N1CCCC1 | -7.13% | – |
| O=C1c2ccccc2C(=O)c2c(NCCCN(CCO)CCO)cccc21 | -1.94% | – |
| CN(C)c1cccc2c1C(=O)c1ccccc1C2=O | 0.987% | – |
| Cn1nc(-c2ccccn2)nc2c(=O)n(C)c(=O)nc1-2 | 3.73% | – |
| N#C/C(=C(/N)Sc1ccc(N)cc1)c1ccccc1C(F)(F)F | – | inactive |
